The values that follow come from ChEMBL document CHEMBL1961873, “Compounds: GSK PKIS; Assays: Nanosyn kinase panel” (2012).

Values joined by “and” are separate entries in the source; they are usually repeats but may differ in a detail not shown here. Identical values can stand only once.

The target in experiment [1] is CDK3/Cyclin E (Homo sapiens) (UniProt P24864+Q00526). As to conditions: at 1 µM.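 Also: each figure is a mean percent inhibition of the CDK3/cyclin E complex.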
Experiment [2] has as its target Cyclin-dependent kinase 4 (Homo sapiens) (UniProt P11802). As to conditions: at 0.1 µM.
Experiment [3] shares this target. As to conditions: at 1 µM.
For experiment [4], the target named is Cyclin-dependent kinase 5 (Homo sapiens) (UniProt Q00535). As to conditions: at 0.1 µM.
Sequence of Cyclin-dependent kinase 5 (Homo sapiens) (Q00535 whole entry, looked up): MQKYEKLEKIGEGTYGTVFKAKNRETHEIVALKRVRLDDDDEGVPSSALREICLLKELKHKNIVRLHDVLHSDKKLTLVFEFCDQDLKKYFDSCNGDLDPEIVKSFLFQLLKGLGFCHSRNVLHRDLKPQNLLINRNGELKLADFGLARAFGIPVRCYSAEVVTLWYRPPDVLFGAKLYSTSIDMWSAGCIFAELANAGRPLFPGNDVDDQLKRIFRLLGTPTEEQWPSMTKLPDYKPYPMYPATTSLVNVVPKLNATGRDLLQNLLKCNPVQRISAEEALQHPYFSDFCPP
Experiment [5] shares this target. As to conditions: at 1 µM.
The target of experiment [6] is Cyclin-dependent kinase 6 (Homo sapiens) (UniProt Q00534). As to conditions: at 0.1 µM.
Sequence of Cyclin-dependent kinase 6 (Homo sapiens) (Q00534 whole entry): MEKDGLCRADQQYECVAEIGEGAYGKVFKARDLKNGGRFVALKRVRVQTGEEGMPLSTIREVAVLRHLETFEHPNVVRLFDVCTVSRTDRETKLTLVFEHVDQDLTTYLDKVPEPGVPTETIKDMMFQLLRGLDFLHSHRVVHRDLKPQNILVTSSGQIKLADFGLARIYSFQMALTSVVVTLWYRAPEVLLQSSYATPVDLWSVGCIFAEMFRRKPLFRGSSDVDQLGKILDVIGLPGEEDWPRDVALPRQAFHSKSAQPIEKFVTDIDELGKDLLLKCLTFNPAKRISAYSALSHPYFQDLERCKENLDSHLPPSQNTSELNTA
Experiment [7] shares this target. As to conditions: at 1 µM.
The target of experiment [8] is Dual specificity protein kinase CLK2 (Homo sapiens) (UniProt P49760). As to conditions: at 0.1 µM.
Sequence of Dual specificity protein kinase CLK2 (Homo sapiens) (P49760 whole entry, looked up): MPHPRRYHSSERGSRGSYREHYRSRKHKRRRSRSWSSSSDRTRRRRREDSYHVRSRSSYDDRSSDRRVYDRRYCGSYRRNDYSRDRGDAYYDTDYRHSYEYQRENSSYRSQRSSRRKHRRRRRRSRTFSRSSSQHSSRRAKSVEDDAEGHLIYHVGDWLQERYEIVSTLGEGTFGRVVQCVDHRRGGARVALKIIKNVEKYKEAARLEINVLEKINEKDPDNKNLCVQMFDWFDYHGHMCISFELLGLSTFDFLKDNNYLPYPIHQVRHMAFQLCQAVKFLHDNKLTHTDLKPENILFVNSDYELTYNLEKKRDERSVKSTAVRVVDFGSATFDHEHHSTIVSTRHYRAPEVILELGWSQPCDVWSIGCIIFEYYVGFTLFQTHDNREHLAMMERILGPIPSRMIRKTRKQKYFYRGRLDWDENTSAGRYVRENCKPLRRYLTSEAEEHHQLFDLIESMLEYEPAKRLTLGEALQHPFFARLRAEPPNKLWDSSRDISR
Experiment [9] shares this target. As to conditions: at 1 µM.
For experiment [10], the target named is Dual specificity protein kinase CLK3 (Homo sapiens) (UniProt P49761). As to conditions: at 0.1 µM.
Sequence of Dual specificity protein kinase CLK3 (Homo sapiens) (P49761 whole entry, looked up): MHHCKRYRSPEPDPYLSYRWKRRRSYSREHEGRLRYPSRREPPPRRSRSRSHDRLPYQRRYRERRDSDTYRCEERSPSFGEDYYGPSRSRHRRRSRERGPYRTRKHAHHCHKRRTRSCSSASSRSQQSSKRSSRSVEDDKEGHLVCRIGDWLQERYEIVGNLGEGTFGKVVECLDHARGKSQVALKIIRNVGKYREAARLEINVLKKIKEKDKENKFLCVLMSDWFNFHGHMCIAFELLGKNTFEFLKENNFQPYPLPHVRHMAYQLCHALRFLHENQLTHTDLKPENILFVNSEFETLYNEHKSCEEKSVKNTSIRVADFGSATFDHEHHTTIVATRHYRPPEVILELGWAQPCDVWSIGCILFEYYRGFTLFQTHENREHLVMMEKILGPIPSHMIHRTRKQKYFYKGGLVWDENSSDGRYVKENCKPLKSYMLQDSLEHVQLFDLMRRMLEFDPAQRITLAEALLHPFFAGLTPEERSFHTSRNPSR

Sequence of Cyclin-dependent kinase 4 (Homo sapiens) (P11802 whole entry): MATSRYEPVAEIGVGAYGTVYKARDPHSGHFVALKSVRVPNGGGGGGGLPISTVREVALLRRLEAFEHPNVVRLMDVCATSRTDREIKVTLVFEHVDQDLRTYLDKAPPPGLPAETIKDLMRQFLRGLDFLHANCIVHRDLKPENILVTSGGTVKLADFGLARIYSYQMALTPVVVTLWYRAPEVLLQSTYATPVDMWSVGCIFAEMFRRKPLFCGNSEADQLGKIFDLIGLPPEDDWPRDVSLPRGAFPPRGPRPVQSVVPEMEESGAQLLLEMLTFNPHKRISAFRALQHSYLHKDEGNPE
Sequence of CDK3/Cyclin E (Homo sapiens) (P24864 whole entry, looked up): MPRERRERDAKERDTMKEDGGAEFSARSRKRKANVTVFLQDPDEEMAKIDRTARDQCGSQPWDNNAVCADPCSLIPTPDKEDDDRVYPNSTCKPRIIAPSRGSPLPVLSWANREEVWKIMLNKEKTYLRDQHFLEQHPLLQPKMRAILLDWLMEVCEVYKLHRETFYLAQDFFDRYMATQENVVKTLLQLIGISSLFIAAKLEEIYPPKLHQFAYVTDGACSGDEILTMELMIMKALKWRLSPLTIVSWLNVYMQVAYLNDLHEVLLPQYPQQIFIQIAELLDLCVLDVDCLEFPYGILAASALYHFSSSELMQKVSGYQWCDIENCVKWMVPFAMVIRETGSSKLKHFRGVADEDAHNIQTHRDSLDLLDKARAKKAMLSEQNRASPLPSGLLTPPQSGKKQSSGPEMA
Sequence of CDK3/Cyclin E (Homo sapiens) (Q00526 whole entry, looked up): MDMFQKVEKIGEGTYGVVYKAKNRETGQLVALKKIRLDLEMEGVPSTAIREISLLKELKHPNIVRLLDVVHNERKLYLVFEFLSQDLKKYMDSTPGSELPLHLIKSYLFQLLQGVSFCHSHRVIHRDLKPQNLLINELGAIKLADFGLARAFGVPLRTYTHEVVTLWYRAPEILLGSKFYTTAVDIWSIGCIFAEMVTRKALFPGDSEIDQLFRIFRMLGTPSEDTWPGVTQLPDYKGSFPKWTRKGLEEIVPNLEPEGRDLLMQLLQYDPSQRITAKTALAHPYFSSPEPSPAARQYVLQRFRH

In general, inhibition refers to the change of the read-out against control, counted positive when it falls. For `CC1=C(C(=O)Nc2ccc3[nH]ncc3c2)C(c2ccc(F)cc2)N=C(c2ccc(C(F)(F)F)nc2)N1` (stereo not given), the inhibition in [1] came out at 1.96%; in experiment [2], 2.27%; in experiment [3], 2.07%; in [4], 0.56%; in [5], 0.43%; in [6], 2.17%. For the same compound, the inhibition is 1.9% in [7], 0.46% in experiment [8], -0.11% in experiment [9] and 1.34% in experiment [10].

`CN1CCN(Cc2ccc(-c3cc4ncnc(Nc5ccc(OCc6cccc(F)c6)c(Cl)c5)c4s3)o2)CC1`: the inhibition in [1] is -0.88% and -0.53%; in experiment [2], 0.41% and 3.55%; in experiment [3], 4.82% and 8.07%; in [4] it was 1.3% and 1.22%; in [5] it was 2.71% and 2.36%; in experiment [6] it was -3.55% and 3.09%. Moreover, the inhibition in [7] is -1.42% and 9.4%; in experiment [8], -0.35% and 2.37%; in [9], -0.11% and 1.21%; in [10] it was -0.14% and 1.15%.

On to `O=C(O[C@H]1CN[C@H](C#Cc2cc3ncnc(Nc4ccc5c(cnn5Cc5ccccc5)c4)c3s2)C1)N1CCOCC1`, for which the inhibition in experiment [1] was -1.05%; in experiment [2] it was 0.36%; in [3], 3.2%; in [4] it was 2.53%; in experiment [5] it was 3.35%; in experiment [6], -1.23%. The inhibition in experiment [7] was 0.26%; in experiment [8] it was -1.51%; in [9], -0.74%; in experiment [10], -0.96%.

Consider `Cn1c(-c2nonc2N)nc2cnccc21`, for which the inhibition in [1] was 2.12%; in experiment [2], 1.95%; in experiment [3], 3.9%; in [4], 1.09%; in [5], 7.18%; in [6] it was -4.08%. For the same compound, the inhibition in [7] was 1.64%; in experiment [8] it was 2.9%; in [9] it was 10.3%; in experiment [10], 1%.

For `CNC(=O)c1ncccc1Nc1nc(Nc2cc3c(cc2OC)CCCN3C(=O)CN(C)C)nc2[nH]ccc12`, the inhibition in experiment [1] worked out at 1.69%; in [2] it was 5.18%; in [3], 11.4%; in experiment [4], 3.84%; in experiment [5], 6.35%; in [6] it was 3.87%. The inhibition came out at 7.17% in [7], 54.3% in experiment [8], 93.1% in experiment [9] and 1.98% in [10].

As to `FC(F)(F)CNc1nccc(-c2cnn3ncccc23)n1`, the inhibition in [1] came out at 11.2%; in experiment [2], 2.33%; in experiment [3], 10.8%; in experiment [4], 3.62%; in [5] it was 22.9%; in experiment [6] it was 0.9%. For the same compound, the inhibition in [7] was 3.37%; in [8], 5.19%; in experiment [9], 51%; in experiment [10], 0.47%.

Regarding `COc1cccc(-n2ncc3c(N/N=C/c4ccc(C(=O)NCCN(C)C)cc4)ncnc32)c1`, the inhibition in [1] turned out to be 50.1%; in experiment [2], 40.6%; in experiment [3], 71.4%; in experiment [4] it was 37.9%; in experiment [5] it was 74.3%; in experiment [6], 47.9%. The inhibition in experiment [7] worked out at 81.5%; in experiment [8], 21.6%; in experiment [9], 73.7%; in [10], 5.88%.

Consider `CN(C)CCNC(=O)Nc1ccc(N(C)c2ccnc(Nc3ccc(CS(C)(=O)=O)cc3)n2)cc1`, for which the inhibition stood at 0.2% in experiment [1]; 3.81% in experiment [2]; 4.81% in experiment [3]; 0.85% in [4]; 2.57% in experiment [5]; 0.28% in [6]. The inhibition in experiment [7] was found to be 4.3%; in experiment [8] it was 0.9%; in [9], 3.79%; in experiment [10], 2.16%.

Consider `c1ccc(-c2n[nH]cc2-c2ccnc(-c3ccc(OCCn4ccnc4)cc3)c2)nc1`, for which the inhibition in [1] was 0.94%; in experiment [2] it was 1.86%; in experiment [3], 6.97%; in experiment [4], 1.11%; in experiment [5], 4.49%; in [6], 1.43%. For the same compound, the inhibition in experiment [7] came to 10%; in [8], 0.61%; in experiment [9] it was 1.21%; in experiment [10], 3.95%.

With `CN1CCC(n2cnc(-c3ccc(F)cc3)c2-c2ccnc(NCCO)n2)CC1`, the inhibition in experiment [1] was -0.43%; in [2], 2.07%; in experiment [3], 2.04%; in experiment [4] it was 0.67%; in [5], 0.7%; in experiment [6], 3.75%. The inhibition was 2.73% in [7], 1.02% in experiment [8], 2.41% in [9] and 3.29% in experiment [10].

On to `COc1ccc(Nc2ncc(-c3ccccc3)o2)cc1OC`, for which the inhibition in experiment [1] is 22.2%; in [2] it was 5.15%; in [3], 14%; in experiment [4], 11.1%; in experiment [5] it was 45.7%; in [6], -1.71%. In addition, the inhibition in experiment [7] came out at 23.4%; in [8], 0.23%; in experiment [9], 5.9%; in experiment [10], 2%.

With `c1cnn2ncc(-c3ccnc(NCCCN4CCOCC4)n3)c2c1`, the inhibition in experiment [1] was -0.22%; in [2], 2.24%; in experiment [3], 7.97%; in experiment [4], 0.21%; in [5], 2.95%; in [6] it was -1.7%. Besides, the inhibition was determined as 2.95% in [7], 1.77% in [8], 6.81% in experiment [9] and 0.39% in [10].

In the case of `O=C1Nc2ccccc2/C1=C1\CCc2cc(O)ccc21`, the inhibition in [1] was determined as 2.91%; in [2], 3.57%; in experiment [3], 7.74%; in experiment [4], 1.5%; in [5], 7.54%; in experiment [6], 3.57%. Besides, the inhibition in experiment [7] came to 30.5%; in [8] it was 2.81%; in experiment [9], 13.6%; in experiment [10], 1.61%.

In the case of `CS(=O)(=O)CCNCc1ccc(-c2ccc3ncnc(Nc4ccc(OCc5cccc(C(F)(F)F)c5)cc4)c3c2)o1`, the inhibition was found to be 1.01% in experiment [1]; 3.72% in experiment [2]; 2.89% in experiment [3]; 0.15% in experiment [4]; 0.08% in experiment [5]; 0.44% in experiment [6]. For the same compound, the inhibition in experiment [7] came to 1.5%; in experiment [8], 0.99%; in experiment [9] it was 1.97%; in experiment [10] it was 1.09%.

With `COc1ccccc1-c1cc(/C=C2\C(=O)Nc3ncc(Br)cc32)cc(Br)c1O`, the inhibition in experiment [1] stood at 1.11%; in experiment [2], 5.08%; in experiment [3], 7.62%; in [4] it was 4.84%; in experiment [5], 4.91%; in experiment [6] it was 1.08%. The inhibition in experiment [7] was determined as 6.64%; in [8] it was 1.63%; in [9], 5.09%; in [10] it was 2.35%.
